About 83,000 compounds went through this panel and 20% of them were active in at least one assay; those are over-represented in the sample as a whole.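 48-hour exposure, single concentration, 96-well plates; percent growth endpoint where 0 means no net growth. Active: below 10.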 Activity calls are given as the source filed them.
Tested on: IGROV1 ovarian
Test: NCI-60 one-dose screen, 48 h (100 = growth as untreated, 0 = no growth, -100 = all killed)
Settings: 10 µM unless noted
Procedure: Growth inhibition of the IGROV1 human tumor cell line is measured as a screen for anti-cancer activity. Cells are grown in 96 well plates and exposed to the test compound for 48 hours. Compounds are tested at a single concentration, which is 10^-5 M for most compounds. The reported endpoint is percent growth (GI% or GIPRCNT), where numbers from 0 - 100% represent growth inhibition, and numbers from -100% - 0 represent cell death. For example, a value of 40 represents 60% growth inhibition. A value of 0 means no net growth occurred over the course of the experiment. A value of -40 indicates 40% of cells at the beginning of the experiment died by the end of the experiment. A value of -100 means all cells are dead at the end of the experiment.
NCI-60 Human Tumor Cell Lines Screen was performed using the standard one-dose NCI protocol, which is described in more detail at https://dtp.cancer.gov/discovery_development/nci-60/default.htm.
Compounds with GIPRCNT values below 10 were considered active. Activity score was based on GIPRCNT using the following formula: […]
Score is 0 for GIPRCNT values of 100 or above, 50 for GIPRCNT values of 0, and 100 for GIPRCNT values of -100.

| Structure (SMILES) | growth |
| --- | --- |
| COc1ccc(C2=NN(C(C)=O)C(c3c(C)nn(-c4ccccc4)c3N3CCOCC3)C2)cc1 (stereo not given) | 103% (inactive) |
| O=Cc1ccccc1C(=O)O | 110% (inactive) |
| O=Cc1ncc(-c2ccc(C(F)(F)F)cc2)c(NC2CCCCCC2)n1 | -68.3% [100 µM] (active) |
| C/C(=C\CCc1ccoc1)CC/C=C(\C)CCCN1CCSCC1 | 93.7% (inactive) |
| COc1cc(/C=C2\SC(N3CCCCC3)=NC2=O)ccc1OCCCCCCOc1ccc(/C=C2\SC(N3CCCCC3)=NC2=O)cc1OC | 19.5% (inactive) |
| CCCCCCCC[Si](OCC)(OCC)OCC | 94.6% (inactive) |
| CCCCOP(=O)(OCCCC)C(C(=O)OCC)C(CC(=O)OCC)C(=O)OCC (stereo not given) | 112% (inactive) |
| O=C(N/N=C/c1ccc(Cl)cc1Cl)c1ccccc1Nc1cccc(C(F)(F)F)c1 | 43.8% (inactive) |
| CCOC(=O)CNC(=O)C1(NC(=O)CNC(=O)OCc2ccccc2)CCCC1 | 117% (inactive) |
| COc1c(O)cc2c(c1CC=C(C)C)OC(=O)c1c(cc(O)c(CC=C(C)C)c1O)O2 | 69.6% (inactive) |
| c1ccc2nc(Cn3c[n+](Cc4ccc5ccccc5n4)c4ccccc43)ccc2c1 | 34.8% (inactive) |
| COc1cc(OC)c2c(c1Cl)O[C@]1(C2=O)C(OCc2ccccc2)=CC(=O)C[C@H]1C | 3.14% (active) |
| CCCCNCCCN(CCCC)CCCNCCCC | 99.5% (inactive) |
| OCCCc1n(Cc2ccc3ccccc3c2)c2ccccc2[n+]1Cc1ccc2ccccc2c1 | -42.2% (active) |
| COC(=O)C1(NC(=O)CNC(=O)OCc2ccccc2)CCCC1 | 115% (inactive) |
| COc1cc(/C=C/c2cc(/C=C/c3ccc(O)c(OC)c3)n(C(=O)Cc3ccccc3)n2)ccc1O | 11.4% (inactive) |
| Cc1cc(=O)[nH]c(/C(=N/Nc2ccccc2)C(=O)c2ccc(Cl)cc2)n1 | 17.6% (inactive) |
| Cc1ccc(NC(=O)c2sc3nc4c(cc3c2N)C(=O)CCC4)cc1 | 95.9% (inactive) |
| C[N+]1(C)C2CC[C@@H]1CC(OC(=O)C(O)c1ccccc1)C2 (stereo not given in full) | 103% (inactive) |
| Cc1n(Cc2ccc3ccccc3c2)c2ccccc2[n+]1Cc1ccc2ccccc2c1 | -61.8% (active) |

| Structure (SMILES) | growth |
| --- | --- |
| COc1cccc(/C=N\NC(=O)c2ccncc2)c1O | 65.1% (inactive) |
| COC(=O)[C@H](CCCCNC(=O)OCc1ccccc1)NC(=O)[C@@H](NC(=O)Nc1cc(C(F)(F)F)cc(C(F)(F)F)c1)C(C)C | -61% [100 µM] (active) |
| CCC(C)C1NC(=O)C(CCNCS(=O)(=O)O)NC(=O)C(NC(=O)C(CCNCS(=O)(=O)O)NC(=O)C(NC(=O)C(CCNCS(=O)(=O)O)NC(=O)CCCCC(C)C)C(C)O)CCNC(=O)C(C(C)O)NC(=O)C(CCNCS(=O)(=O)O)NC(=O)C(CCNCS(=O)(=O)O)NC(=O)C(C(C)CC)NC1=O (stereo not given) | 56.8% (inactive) |
| CC[C@H]1CN2CCc3cc(OC)c(OC)cc3C2C[C@@H]1CC1NCCc2cc(OC)c(OC)cc21 (stereo not given in full) | -22.9% (active) |
| COc1cc2c(cc1OC)C(CC1(O)CCCCC1)N(S(=O)(=O)c1ccc(C)cc1)CC2 (stereo not given) | 53.6% [100 µM] (inactive) |
| O=C1C=CC(=O)N1c1ccccc1N1C(=O)C=CC1=O | 95.3% (inactive) |
| O=c1[nH]c(N2CCC(Cc3ccccc3)CC2)nc2sc3c(c12)CCCC3 | 106% (inactive) |
| Clc1ccc(C2c3ccccc3-c3nccn32)c(Cl)c1 (stereo not given) | 77.1% (inactive) |
| NS(=O)(=O)c1ccc(-n2nc(-c3ccc(Br)cc3)ccc2=O)cc1 | 50.2% [100 µM] (inactive) |
| CC(C)N(Cc1ccccc1)c1c(S)ssc1=S | -39.4% (active) |
| COC(=O)Nc1ccc2ccc3c(NC(=O)OC)ccc4ccc1c2c43 (tested in a mixture with another compound) | 51.1% (inactive) |
| CCSc1nc(-c2ccc(F)cc2)c(C#N)c(=O)[nH]1 | 107% (inactive) |
| Cn1ccnc1C(=O)/C=C/c1ccc(C(=O)Nc2nc3ccccc3[nH]2)cc1 | 36% (inactive) |
| CCOC(=O)C1C(=O)NC(C(=O)OCC)(C(=O)OCC)C1CC (stereo not given) | 124% (inactive) |
| CC(=O)N1N=C(c2ccc(C(F)(F)F)cc2)CC1c1ccc2c(c1)OCO2 (stereo not given) | 67% (inactive) |
| Nc1ccc2c(c1)C(=O)c1cc(Cl)c(Cl)cc1-2 | 94.6% (inactive) |
| Cc1sc2nc(N3CCCCC3)[nH]c(=O)c2c1C | 107% (inactive) |
| CC(=O)N1N=C(c2ccc(Nc3ccnc4cc(Cl)ccc34)cc2)CC1c1ccc(Cl)cc1 (stereo not given) | 51.1% (inactive) |
| COc1ccc2nc(-c3ccc(Cl)cc3)cc(-c3nnc(SCC(=O)Nc4ccc(C(C)=O)cc4)n3-c3ccccc3)c2c1 | 107% (inactive) |
| COc1cc(/C=C/C(=O)C(C(=O)/C=C/c2ccc(OC(=O)CCNC34CC5CC(CC(C5)C3)C4)c(OC)c2)C(=O)CCNC23CC4CC(CC(C4)C2)C3)ccc1OC(=O)CCNC12CC3CC(CC(C3)C1)C2 (stereo not given) | -33.2% (active) |

Source: PubChem BioAssay (NCI)
